± gives the standard deviation.
Key:
Conditions in all cases: modulator concentration 10 µM
[1] = system: RAW-Dual (murine macrophage reporter line); assay: NF-kB reporter (SEAP) activity fold change vs agonist alone; higher = enhanced NF-kB activity
Method in brief: (§1)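 RAW-Dual murine macrophage reporter cells were seeded at 50 000 per well in 384-well plates and pre-incubated 1 hour at 37 °C with compound pin-transferred to 10 μM final. After 1 hour, a PRR agonist was added and cells incubated overnight. Supernatant NF-κB (SEAP, QUANTI-Blue, 620 nm absorbance) and IRF (Lucia luciferase, QUANTI-Luc, luminescence) signals were divided by the mean agonist-only control on the same plate to give fold change. Two replicate plates were averaged, with errors by propagation.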

[2] = system: RAW-Dual (murine macrophage reporter line); assay: IRF reporter (Lucia luciferase) activity fold change vs agonist alone; higher = enhanced IRF activity
Method in brief: as §1

[3] = system: RAW-Dual (murine macrophage reporter line); assay: viability score (confluency relative to resting cells, overnight) (fraction); higher = more viable, active = viable (0.7 or more)
Method in brief: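 RAW-Dual macrophages in 384-well plates were treated overnight with compound at 10 μM final. IncuCyte imaging recorded confluency, and IncuCyte software built two confluency masks across every imaged well. The viability score expresses confluency relative to resting cells and was judged against a cutoff, which a compound met only if both masks exceeded 70% of resting cells.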

[4] = agonist: CpG ODN 1826 0.5 ug/mL

SMILES | NF-kB reporter [1, 4] | NF-kB reporter ([1]; agonist: LPS 0.1 ug/mL) | NF-kB reporter ([1]; agonist: MPLA […]) | IRF reporter ([2]; agonist: 3'3'-cGAMP 10 ug/mL) | IRF reporter ([2]; agonist: LPS 0.1 ug/mL) | IRF reporter ([2]; agonist: MPLA […]) | viability score [3]
Cc1cc(C(=O)N2C3CCC2c2cncnc2C3)n(C)n1 (stereo unspecified) | 0.979 ± 0.074 | 1.01 ± 0.085 | 0.917 ± 0.046 | 0.983 ± 0.085 | 1.19 ± 0.096 | 1.11 ± 0.22 | 1 (active)
CC[N+]1(C)CCCC(OC(=O)C(O)(c2ccccc2)c2ccccc2)C1 (stereo unspecified) [Prestw-760] | 0.921 ± 0.061 | 0.955 ± 0.092 | 0.966 ± 0.073 | 0.952 ± 0.038 | 1.13 ± 0.09 | 0.973 ± 0.18 | 0.994 (active)
Cc1cccc(COc2ccc(C=C3C(=O)NC(=S)NC3=O)cc2)c1 | 0.855 ± 0.07 | 0.875 ± 0.047 | 1.14 ± 0.099 | 0.844 ± 0.056 | 0.992 ± 0.093 | 0.969 ± 0.12 | 0.981 (active)
COc1cc2c(c(OC)c1OC)-c1ccc(OC)c(=O)cc1C(NC(C)=O)CC2 (stereo unspecified) | 2.37 ± 0.14 | 1.47 ± 0.092 | 2.59 ± 0.15 | 0.0948 ± 0.0032 | 1.87 ± 0.21 | 2.02 ± 0.27 | 0.673 (inactive)
CN1CC(CNC(=O)OCc2ccccc2)CC2c3cccc4c3c(cn4C)CC21 (stereo unspecified) | 1.02 ± 0.065 | 0.966 ± 0.11 | 0.963 ± 0.08 | 0.986 ± 0.034 | 1.43 ± 0.14 | 1.2 ± 0.18 | 0.997 (active)
CCCCCC(=O)NC(Oc1ccc([N+](=O)[O-])cc1)C(Cl)(Cl)Cl (stereo unspecified) | 0.988 ± 0.091 | 1.08 ± 0.07 | 1 ± 0.035 | 0.896 ± 0.22 | 1.06 ± 0.085 | 1.03 ± 0.069 | 1 (active)
COc1ccc(OC)c(C=C2C(=O)NC(=O)NC2=O)c1 | 1.15 ± 0.12 | 0.845 ± 0.061 | 1.12 ± 0.061 | 0.99 ± 0.17 | 0.995 ± 0.05 | 1.01 ± 0.16 | 0.995 (active)
COc1ccc(CNCCc2c[nH]c3ccccc23)cc1OC | 0.397 ± 0.056 | 0.947 ± 0.12 | 0.808 ± 0.077 | 0.763 ± 0.03 | 1.33 ± 0.26 | 1.34 ± 0.24 | 1.01 (active)
O=C1NC(=O)C(=Cc2cccn2-c2ccc(Br)cc2)C(=O)N1 | 1.09 ± 0.09 | 0.758 ± 0.06 | 1.08 ± 0.04 | 0.876 ± 0.094 | 0.91 ± 0.14 | 0.844 ± 0.18 | 0.997 (active)
CCN(CC)CCNC(=O)C(O)(c1ccccc1)c1ccccc1 | 0.873 ± 0.071 | 0.937 ± 0.066 | 0.964 ± 0.038 | 0.968 ± 0.076 | 0.991 ± 0.17 | 0.923 ± 0.23 | 0.998 (active)
NC(=O)Cn1c(Cc2ccccc2Cl)nc2ccccc21 | 0.97 ± 0.061 | 0.84 ± 0.074 | 0.912 ± 0.031 | 0.996 ± 0.06 | 1.06 ± 0.093 | 0.99 ± 0.13 | 0.997 (active)
COc1ccc2c(c1O)-c1c(OC)c(OC)cc3c1C(C2)N(C)CC3 (stereo unspecified) | 0.618 ± 0.051 | 0.905 ± 0.088 | 1.1 ± 0.1 | 0.903 ± 0.046 | 1.29 ± 0.14 | 1.45 ± 0.17 | 1.04 (active)
Cc1ccc(C)c2sc(N3CCN(C)CC3)nc12.Cl | 0.743 ± 0.18 | 1.02 ± 0.18 | 1.07 ± 0.071 | 0.92 ± 0.032 | 1.04 ± 0.14 | 1.19 ± 0.22 | 0.976 (active)
CC(C)(C)NCC(O)c1cc(Cl)c(N)c(Cl)c1 (stereo unspecified) [Prestw-345] | 1.89 ± 0.13 | 0.945 ± 0.072 | 1.29 ± 0.044 | 1.03 ± 0.04 | 0.886 ± 0.06 | 0.933 ± 0.09 | 0.988 (active)
CCC1(c2ccc(N)cc2)CCC(=O)NC1=O (stereo unspecified) | 1.22 ± 0.091 | 1.04 ± 0.052 | 1.06 ± 0.089 | 1.12 ± 0.26 | 0.913 ± 0.077 | 0.939 ± 0.083 | 0.996 (active)
Cl.N=C(N)NN | 0.983 ± 0.15 | 1.02 ± 0.29 | 0.917 ± 0.064 | 0.892 ± 0.034 | 1.38 ± 0.27 | 1.25 ± 0.21 | 0.997 (active)
CCOC(=O)Nc1ccc(NCc2ccc(F)cc2)cc1N | 0.882 ± 0.039 | 1.09 ± 0.086 | 0.936 ± 0.051 | 0.893 ± 0.044 | 1.2 ± 0.33 | 1.33 ± 0.51 | 1.01 (active)
COc1cc(OC)c(OC)cc1C=O | 1.08 ± 0.3 | 1.04 ± 0.082 | 1.02 ± 0.067 | 0.794 ± 0.027 | 1.02 ± 0.11 | 0.99 ± 0.22 | 0.992 (active)
O=c1cc(CCl)occ1O | 1.18 ± 0.09 | 0.9 ± 0.09 | 1.13 ± 0.04 | 0.948 ± 0.13 | 0.876 ± 0.11 | 0.806 ± 0.26 | 0.999 (active)
CCCCCn1c(=O)c(C(=O)NCc2cccnc2)c(O)c2ccccc21 | 1.13 ± 0.086 | 1.25 ± 0.085 | 0.997 ± 0.062 | 1.02 ± 0.04 | 1.31 ± 0.087 | 1.34 ± 0.12 | 0.989 (active)
O=[N+]([O-])c1ccc(NCCc2ccccc2)c2ncccc12 | 0.971 ± 0.17 | 1.04 ± 0.086 | 1.6 ± 0.64 | 0.926 ± 0.032 | 1.25 ± 0.21 | 1.31 ± 0.2 | 0.997 (active)
Cc1ccc(-c2nn(-c3ccccc3)cc2C=C2C(=O)NC(=O)NC2=O)o1 | 1 ± 0.094 | 1.07 ± 0.066 | 1 ± 0.08 | 1.01 ± 0.037 | 1.42 ± 0.23 | 1.16 ± 0.072 | 1.01 (active)
COc1ccc(CNCCc2c[nH]c3ccccc23)cc1C | 0.373 ± 0.058 | 0.574 ± 0.054 | 1.22 ± 0.06 | 0.782 ± 0.08 | 1.04 ± 0.052 | 2.55 ± 0.19 | 0.154 (inactive)
ClC(Cl)=C(c1ccc(Cl)cc1)c1ccc(Cl)cc1 | 1.14 ± 0.36 | 1.03 ± 0.068 | 1.07 ± 0.11 | 0.961 ± 0.055 | 1.12 ± 0.12 | 1.25 ± 0.12 | 0.714 (active)
CN1C(=O)NC(=O)C(=Cc2ccc([N+](=O)[O-])o2)C1=O | 0.875 ± 0.069 | 1.06 ± 0.083 | 1 ± 0.12 | 0.92 ± 0.066 | 1.24 ± 0.14 | 0.961 ± 0.061 | 1.02 (active)
CC(=O)Nc1ccc(C(=O)NCC#CCN(C)C)cc1 | 0.899 ± 0.04 | 0.879 ± 0.083 | 1.07 ± 0.058 | 1.04 ± 0.057 | 1.17 ± 0.29 | 1.3 ± 0.45 | 1 (active)
CCOc1cc(C=C2C(=O)NC(=O)NC2=O)ccc1OCc1c(Cl)cccc1Cl | 1.06 ± 0.091 | 1.01 ± 0.07 | 0.938 ± 0.11 | 1.07 ± 0.038 | 1.35 ± 0.11 | 1.2 ± 0.14 | 1.01 (active)
CC(C)NC(C)C(O)c1ccc2c(c1)CCCC2.Cl (stereo unspecified) | 0.838 ± 0.066 | 1 ± 0.086 | 1.1 ± 0.038 | 0.818 ± 0.091 | 1 ± 0.099 | 0.891 ± 0.23 | 0.994 (active)

Reference: the supplement of paper PMC10646978
